Data: PubChem BioAssay

experiment: binders of probe aFSTL3 on microarray, primary screen, stem cell growth factor project, biochemical, small-molecule microarray, fluorescence 635/667 (AID 1064); details: higher = more signal;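 further: measures binding of the biotinylated anti-FSTL3 antibody to printed compounds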

Q: With CCOC(=O)NN=C1C[C@@H](O)[C@@H](O)[C@@H]2[C@@H]3C(=O)N([C@@H](C)c4ccccc4)C(=O)[C@@H]3CC[C@@H]12 as the compound, how does the composite z-score read?
A: The composite z-score was -0.291.

Q: Which composite z-score does the source give for COC(=O)[C@@H]1CC[C@H](C)[C@@H](c2ccc(C)cc2)N1C(=O)c1ccc(C=NO[C@@H](C)c2cn([C@H](CO)Cc3ccccc3)nn2)cc1 here?
A: Its composite z-score is -0.612.

Q: With O=C1CCCC=C1C(O)CCOC(c1ccccc1)(c1ccccc1)c1ccccc1 (stereo unspecified) as the compound, how does the composite z-score read?
A: Its composite z-score is -0.282.

Q: Which composite z-score does the source give for COC(=O)CC=C[C@@H](C)[C@@H]1C=C[C@H](O)[C@@H](CO)O1 here?
A: Its composite z-score is -0.202.

Q: With C[C@@H](ON=C1[C@H]2CCn3c(=O)n(-c4ccccc4)c(=O)n3[C@H]2[C@H](O)[C@@H]2O[C@H]12)c1cn([C@@H]2COC[C@H]2O)nn1 as the compound, how does the composite z-score read?
A: Its composite z-score is -0.648.

Q: For CO[C@@H]1COC(=O)[C@H](CCSC)NC(=O)CC=C[C@@H](C)COC(=O)CCC[C@H]1C, which composite z-score is on record?
A: The composite z-score was -0.994.

Q: With COc1cccc([C@@H]2Oc3ccc(OC)cc3C(=O)[C@H]2O)c1 as the compound, how does the composite z-score read?
A: The composite z-score was -0.457.

Q: For C=CC1=C[C@H](O)[C@@H]2O[C@@H]2C12OCCCO2, which composite z-score is on record?
A: Its composite z-score is -0.0605.

Q: With CCOC(=O)NN=C1C[C@@H](O)[C@@H](O)[C@@H]2[C@@H]3C(=O)N(Cc4ccccc4)C(=O)[C@@H]3CC[C@H]12 as the compound, how does the composite z-score read?
A: The composite z-score was -0.276.

Q: Which composite z-score does the source give for COC(=O)[C@@H]1CC[C@H](C)[C@@H](c2ccc(C)cc2)N1C(=O)c1ccc(C=NO[C@H](C)c2cn([C@H](CO)Cc3ccccc3)nn2)cc1 here?
A: Its composite z-score is -0.02.

Q: With COc1cc(O)c(C(=O)C=Cc2ccc3c(c2)OCO3)c(OC)c1 as the compound, how does the composite z-score read?
A: Its composite z-score is -0.132.

Q: For CCOC(=O)[C@H](CC(C)C)NC(=O)CCC1CC(OC(=O)NCc2cccc3ccccc23)CC2(CCCC(COC(=O)NCC3CCCCC3)O2)O1 (stereo partly specified), which composite z-score is on record?
A: The composite z-score was -0.338.

Q: With Cc1cc2c(c(=O)o1)[C@@H](O)[C@H]1O[C@H]1C2=O as the compound, how does the composite z-score read?
A: The composite z-score was -0.494.

Q: For Cc1ccc(S(=O)(=O)NC(CCc2ccccc2)CC(=O)C(C)(C)C)cc1 (stereo unspecified), which composite z-score is on record?
A: Its composite z-score is -0.651.

Q: With C[C@@H](c1ccccc1)N1C(=O)[C@H]2[C@H]3[C@H](O)[C@H](O)CC(=NO[C@@H]4O[C@H](CO)[C@@H](O)[C@H](O)[C@H]4O)[C@@H]3CC[C@H]2C1=O as the compound, how does the composite z-score read?
A: The composite z-score was -0.395.

Q: With CCN1C(=O)[C@@H]2[C@H]3C(=CC[C@@H]2C1=O)C1(OCCCO1)[C@H]1O[C@H]1[C@H]3O as the compound, how does the composite z-score read?
A: Its composite z-score is -0.418.

Q: With CCOC(=O)[C@H](CC(C)C)NC(=O)CCC1CC(OC(=O)NCc2cccc3ccccc23)CC2(CCCC(COC(=O)NCCCN3CCCC3=O)O2)O1 (stereo partly specified) as the compound, how does the composite z-score read?
A: Its composite z-score is -0.494.

Q: For CC(=O)OC[C@H]1OC(ON=CC[C@@H]2C=C[C@H](OC(C)=O)[C@@H](COC(C)=O)O2)[C@H](OC(C)=O)[C@@H](OC(C)=O)[C@@H]1OC(C)=O (stereo partly specified), which composite z-score is on record?
A: Its composite z-score is -0.314.

Q: With COc1ccc(O[C@@H]2[C@H](O)CO[C@@H]2C=Cc2ccccc2)cc1 as the compound, how does the composite z-score read?
A: Its composite z-score is -0.277.

Q: With O=C1[C@H]2[C@H]3[C@H](O)[C@H](O)CC(=NOC[C@@H](O)COCc4ccco4)[C@H]3CC[C@H]2C(=O)N1C[C@@H]1CCCO1 as the compound, how does the composite z-score read?
A: Its composite z-score is -0.634.

Q: For CC(C)=CCCC(C)=CCON=C1C[C@@H](O)[C@@H](O)[C@@H]2[C@@H]3C(=O)N(C(C)(C)C)C(=O)[C@@H]3CC[C@@H]12, which composite z-score is on record?
A: The composite z-score was 0.0454.

Q: With C#CCCCON=C1C[C@@H](O)[C@@H](O)[C@@H]2[C@@H]3C(=O)N(CCC(=O)OCC)C(=O)[C@@H]3CC[C@H]12 as the compound, how does the composite z-score read?
A: The composite z-score was -0.467.

Q: For C[C@H]1CC[C@H]2C(=O)O[C@H](COc3ccc(C(C)(C)C)cc3)CN2[C@@H]1c1ccc(Br)cc1, which composite z-score is on record?
A: Its composite z-score is -0.135.

Q: For CC(C)=CCCC(C)=CCON=C1C[C@@H](O)[C@@H](O)[C@@H]2[C@@H]3C(=O)N(c4cccc(Oc5ccccc5)c4)C(=O)[C@@H]3CC[C@@H]12, which composite z-score is on record?
A: The composite z-score was -0.473.

Q: With COc1ccc(O[C@H]2C=C[C@@H](c3ccccc3)O[C@@H]2COC(=O)CCC(C)=NOC(C)CN2CCCc3nc(C)c(C)cc32)cc1 (stereo partly specified) as the compound, how does the composite z-score read?
A: Its composite z-score is -0.451.

Q: For COC(=O)[C@H](C)NC(=O)CCC1CC(OC(=O)NCc2cccc3ccccc23)CC2(CCCC(COC(=O)NCC(c3ccccc3)c3ccccc3)O2)O1 (stereo partly specified), which composite z-score is on record?
A: The composite z-score was -0.766.

Q: Which composite z-score does the source give for C=COC[C@@H]1CN2[C@@H](CC[C@@H](C)[C@@H]2c2ccc(Br)cc2)C(=O)O1 here?
A: Its composite z-score is -0.154.

Q: For CCOC(=O)[C@H](CC(C)C)NC(=O)CCC1CC(OC(=O)NCc2cccc3ccccc23)CC2(CCCC(COC(=O)NCCC(C)C)O2)O1 (stereo partly specified), which composite z-score is on record?
A: Its composite z-score is -0.403.

Q: Which composite z-score does the source give for CCOC(=O)[C@H](Cc1ccccc1)NC(=O)CCC1CC(OC(=O)NCCc2ccc(F)cc2)CC2(CCCC(COC(=O)NCCc3ccccc3OC)O2)O1 (stereo partly specified) here?
A: Its composite z-score is -0.582.

Q: For CO[C@H](C1CCCCC1)[C@H](C)C=CCC(=O)OCCCc1ccccc1, which composite z-score is on record?
A: The composite z-score was -0.13.

Q: For O=C1C[C@@H](O)[C@@H](O)[C@@H]2[C@@H]3C(=O)N(Cc4ccccc4)C(=O)[C@@H]3CC[C@@H]12, which composite z-score is on record?
A: The composite z-score was -0.281.

Q: With CCN1C(=O)[C@H]2[C@H]3[C@H](O)[C@H](O)CC(=NOCC(C)C)[C@@H]3CC[C@H]2C1=O as the compound, how does the composite z-score read?
A: The composite z-score was -0.596.

Q: Which composite z-score does the source give for COC(=O)CC=C[C@@H](C)[C@@H](C=NOC[C@H]1O[C@H](c2ccccc2)C=C[C@@H]1Oc1ccc(OC)cc1)OC here?
A: Its composite z-score is -0.309.

Q: With CC(CCN1CCc2nc(-c3ccccc3)c(-c3ccccc3)cc2C1)=NOC[C@@H](O)[C@H]1O[C@@H]2OC(C)(C)O[C@@H]2[C@H]1O as the compound, how does the composite z-score read?
A: The composite z-score was -0.621.

Q: With O=C(NN=C1C[C@@H](O)[C@@H](O)[C@@H]2[C@@H]3C(=O)N(C4CCCCC4)C(=O)[C@@H]3CC[C@@H]12)OCc1ccccc1 as the compound, how does the composite z-score read?
A: The composite z-score was -0.107.

Q: For COc1ccc(O[C@H]2C=C[C@@H](c3ccccc3)O[C@@H]2CON=C(C)CCC(=O)OC[C@H]2O[C@H](c3ccccc3)C=C[C@@H]2Oc2ccc(OC)cc2)cc1, which composite z-score is on record?
A: The composite z-score was 0.0321.
